Hits are enriched below; roughly 4.1% of the tested compounds scored in any of these assays.
FMDV antiviral – antivirals against foot and mouth disease virus | FMDV antiviral cell-based qHTS | Potency, µM (series often up to 57.9 µM), without a hit: top-dose activity change, negative = inhibition, actives largely listed as inhibitors | actives 1.2% (n = 410,000) | AID 1159524; calls by dose curve; tested in HEK293T cells; note: read-out not given here; nearly all actives have a fitted effect of over 45% in size
AmpC no deterg – AmpC beta-lactamase inhibition without detergent | P00811 | Potency, µM (titrated, usually from 57.1 µM), for inactives: at the highest dose activity change, negative = inhibition, hits mostly inhibitors | actives 0.52% (n = 330,000) | AID 485341 | AmpC nitrocefin hydrolysis, absorbance 480 nm, 0.0001% Triton;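 note: plate controls were no compound for no effect and no enzyme for full effect; nearly all actives have a fitted effect of over 20% in size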
Target sequence (P00811 whole entry, looked up): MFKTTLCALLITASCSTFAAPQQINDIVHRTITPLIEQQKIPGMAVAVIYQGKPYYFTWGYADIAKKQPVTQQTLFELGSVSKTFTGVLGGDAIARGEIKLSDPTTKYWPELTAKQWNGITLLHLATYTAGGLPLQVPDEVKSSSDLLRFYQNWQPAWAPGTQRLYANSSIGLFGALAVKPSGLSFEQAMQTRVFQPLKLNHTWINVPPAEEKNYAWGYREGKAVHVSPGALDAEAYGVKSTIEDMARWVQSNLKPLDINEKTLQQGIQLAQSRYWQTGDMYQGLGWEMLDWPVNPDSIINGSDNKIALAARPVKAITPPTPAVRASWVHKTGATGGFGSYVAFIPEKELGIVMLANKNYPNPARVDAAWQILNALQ
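AmpC (5.3 nM in the dispensed reagent) in 20 mM phosphate pH 7.0 with 0.01% (detergent screen) or 0.0001% Triton X-100 was preincubated with compounds for 15 min at room temperature. Nitrocefin was then added from an 800 uM solution, and hydrolysis was followed at 480 nm.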
Sm TGR inh – inhibitors of Schistosoma mansoni thioredoxin glutathione reductase | actives 3% (n = 360,000) | purified TGR, DTNB reduction, TNB absorbance 405 nm | Potency, µM (highest dose often 114 µM), inactives show at the top dose activity change, negative = inhibition, hits mostly inhibitors; note: nearly all actives have a fitted effect of over 60% in size
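Kinetic colorimetric format: TGR-catalysed, NADPH-driven DTNB reduction monitored via TNB absorbance. Enzyme dispensed at 20 nM; compound exposure 15 min at room temperature before reaction start.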
AMA1-RON2 inh – disrupts binding of P. falciparum AMA1 to RON2; AlphaScreen AMA1-biotinylated RON2 peptide binding; Potency, µM (top dose mostly 58.2 µM), inactives show at the top dose activity change, negative = inhibition, most hits filed as inhibitors; actives 0.2% (n = 360,000); AID 720542;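 note: 0% = vehicle wells and -100% = peptide control; nearly all actives have a fitted effect of over 45% in size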
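AMA1 (3D7) with his tag at 25 nM final met compounds first, then biotinylated RON2 peptide at 25 nM; detection used donor plus acceptor beads, 10 µg/mL apiece, read by AlphaScreen after 30 min at room temperature.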
AmpC detergent – inhibitors of E. coli AmpC beta-lactamase with detergent; AmpC hydrolysis of nitrocefin, absorbance 480 nm, 0.01% Triton; Potency, µM (series often up to 114 µM), for inactives: top-dose activity change, negative = inhibition, hits mostly inhibitors; P00811; actives 0.041% (n = 370,000);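 note: 0% = no-compound wells and -100% = no-enzyme wells; nearly all actives have a fitted effect of over 25% in size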
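AmpC (5.3 nM in the dispensed reagent) in 20 mM phosphate pH 7.0 with 0.01% (detergent screen) or 0.0001% Triton X-100 was preincubated with compounds for 15 min at room temperature. Nitrocefin was then added from an 800 uM solution, and hydrolysis was followed at 480 nm.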
* = called active by the depositor; ? = inconclusive; · = not tested or not shown; [ ] = remark or other dose. Unless noted, calls come from the whole dose curve; as a rule, active = well fitted curve in the direction sought with a large enough effect; inconclusive = small, poorly fitted or top-dose-only effect, or another doubt; inactive = no such curve, though single readings can be large; an effect the other way counts as inactive or inconclusive. Unless noted, % is set by controls: 0 for no effect and ±100 for the full control effect; potency is the fitted concentration of half-maximal effect.

SMILES	FMDV antiviral	AmpC no deterg	Sm TGR inh	AMA1-RON2 inh	AmpC detergent
COc1ncc2nc(-c3cccs3)c(=O)n(-c3ccccc3)c2n1	12.1%	·	·	·	·
Cc1cc(C(=O)CN2C(=O)NC(c3ccccc3)(c3ccccc3)C2=O)c(C)n1Cc1ccco1	43.9%	18.5%	-17.4%	-16.2%	-10.1%
CCOC(=O)c1c(C)[nH]c(C)c1S(=O)(=O)N(C)CC(=O)Nc1ccc(C)cc1Br	11.6%	·	3.9%	·	0.6%
Cc1ccc(NC(=O)CC(C)S(=O)(=O)c2ccc3c(c2)NC(=O)CO3)c(C)c1 (stereo not given)	-20.5%	·	4.9%	·	13.6%
Cc1cccc2cc(CN(CC3CCCO3)C(c3nnnn3Cc3ccco3)C(C)C)c(=O)[nH]c12 (stereo not given)	0.0%	44.8%	50.1µM*	-11.4%	4.0%
COc1ccc2ccccc2c1/C=N/N1C(=O)CSC1=S	-9.5%	15.8µM*	-2.8%	28.8%	-7.2%
COc1ccc(C(=O)n2nnc3ccccc32)cc1Br	·	1.0%	?	-4.0%	-1.3%
O=C1C2C3C=CC(C3=C3CCCCC3)C2C(=O)N1c1ccccc1 (stereo not given)	?	-14.6%	15.8µM*	2.2%	-1.7%
Cc1ccc(S(=O)(=O)NNC2CC(=O)N(c3ccc(Br)cc3)C2=O)cc1 (stereo not given)	-18.3%	-10.2%	·	-5.7%	-5.8%
Cc1cccc(N2CCN(C(=O)C3CC(=O)N(c4ccc5c(c4)OCCO5)C3)CC2C)c1 (stereo not given)	?	53.7%	44.7µM*	-1.6%	-7.2%
CN1C(=O)CC(c2ccco2)Sc2ccccc21 (stereo not given)	60.2%	-2.0%	39.8µM*	12.7%	?
C[C@]12CC(=CO)C(=O)C[C@@H]1CC[C@@H]1[C@@H]2CC[C@@]2(C)[C@H]1CC[C@]2(C)O	·	-26.0%	?	·	50.1µM*
O=C(CCSc1ccc(Cl)cc1)c1cccs1	-5.1%	-13.5%	2.24µM*	17.0%	-0.2%
CCN1C(=O)[C@H]2[C@@H](c3ccc(-c4ccccc4)cc3)N[C@@](C)(C(=O)OC)[C@H]2C1=O	-16.4%	180.4%	39.8µM*	-4.7%	-1.3%
CCOc1ccc(N2C(=O)CN=C2Nc2ccccc2Cl)cc1	2.2%	-5.0%	11.2%	-2.3%	-8.2%
O=C(C1CC1)N1CCC(Oc2cccc(C(=O)N3CCCCC3CCO)c2)CC1 (stereo not given)	13.2%	27.7%	4.0%	6.3%	-8.4%
COc1ccc(NC(=O)CN(C)CC(=O)Nc2sc3c(c2C(N)=O)CCC3)cc1	-10.0%	-6.8%	50.1µM*	56.5%	-15.0%
COc1ccc(OC)c(-c2csc(N(Cc3ccco3)C(=O)c3ccco3)n2)c1	-26.1%	-29.1%	-12.1%	-8.0%	-0.4%
CCOC(=O)c1ccc(-n2c(C)ccc2C)cc1	2.4%	-21.4%	28.2µM*	-9.7%	-0.1%
O=C(O)C(=O)Cc1c[nH]c2ccccc12	-3.1%	-15.7%	44.7µM*	-2.0%	?
O=C(CCS(=O)(=O)c1cccc2nonc12)Nc1ccc(F)cc1F	-0.3%	·	-0.3%	·	18.4%
COC(=O)c1c(C)oc(C)c1S(=O)(=O)N(Cc1ccccc1)C(C)C	?	2.0%	31.6µM*	-16.1%	6.6%
Cn1c(=O)c2c(nc(NCCO)n2CCCc2ccccc2)n(C)c1=O	?	-4.0%	18.1%	-0.3%	-3.0%
Cn1cccc1C1C(C#N)=C(N)OC2=C1C(=O)CC(C)(C)C2 (stereo not given)	2.7%	-2.6%	-11.4%[57.1 µM]	10.3%	3.5%
O=C(CSc1ccc2nnc(CCNS(=O)(=O)c3ccccc3)n2n1)Nc1ccccc1C(F)(F)F	15.4%	·	-12.4%	·	4.3%
CC(=O)Nc1cc(Br)ccc1O	-11.5%	-4.2%	0.0%	5.2%	1.5%
C(=C1/CCCC2=C1Nc1ncnn1C2c1ccccc1)/c1ccccc1 (stereo not given)	·	41.7%	0.501µM*	·	-0.2%
Cc1ccc(C(=O)CCC(=O)Nc2cc(C)ccn2)cc1	38.5%	-33.1%	-15.1%	11.6%	-4.6%
S=C1NC2=C(CCC/C2=C\c2ccccc2)C(c2ccccc2)N1 (stereo not given)	?	11.2µM*	-34.7%	-5.9%	-12.3%
